SMILES strings stand for the structures. Several values for one entry are separate records, joined by “and”; a condition that tells them apart may be missing. Equal entries are not always repeated. About 1,300 (0.41%) of roughly 320,000 compounds were called active. About 3% were inconclusive and are not listed. How the calls were made is not given here. A selection follows. Potency and affinity values are given separately.

From PubChem BioAssay AID488890 (Southern Research Specialized Biocontainment Screening …, 2010) come the findings set out here.

This test can be described thus: growth inhibition of non-replicating M. tuberculosis (AID 488890).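 Further: plate controls were DMSO cells for no effect and high antibiotic wells for full effect.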 The settings on record: Mycobacterium tuberculosis non-replicating, at 25 µM, stronger effect = higher value.
One may read the inhibition as the drop in the measured response relative to a control, in per cent. As for `Cc1c(Cl)cccc1NC(=O)C1CCCN(S(C)(=O)=O)C1` (stereo unspecified), the inhibition was found to be 1.51%. `Cc1ccc(S(=O)(=O)N2CCCCC2)cc1NC(=O)COC(=O)C1=COCCO1`: the inhibition was -3.36%. Regarding `CC(=O)c1c(O)cc(C(C)C)n(-c2ccccc2)c1=O`, the inhibition came out at 6.76%. Take `C=CCNC(=O)N[C@@H](CCSC)C(=O)OC`: the inhibition was -9.43%. Consider `O=C(COC(=O)c1n[nH]c2ccccc12)NCCc1ccc(Cl)cc1`, for which the inhibition turned out to be 18.4%. As to `Cn1c(CNc2ccc(O)cc2)nc2ccccc21`, the inhibition was 73.1%. As to `Cc1ccccc1NCc1nc2ccccc2n1C`, the inhibition came out at 34.2%. For the compound `CCCn1c(CNC(=O)Cc2ccccc2)nc2ccccc21`, the inhibition is -2.66%. Regarding `CCCn1c(CNc2ccc(Br)cc2)nc2ccccc21`, the inhibition was found to be 66.1%. With `COc1ccc(S(=O)(=O)N2CCC(C(=O)N3CCCCC3)CC2)cc1`, the inhibition is -4.95%. Take `O=C(CNC(=O)c1cccs1)NCC(=O)OCc1ccccc1Br`: the inhibition was found to be 20.5%.

In the case of `Cc1ccc(S(=O)(=O)Nc2ccc(F)cc2)cc1C(=O)N1CCOCC1`, the inhibition was -12.4%. Consider `COc1cc(OC)nc(-n2ncc(OC)c(Br)c2=O)n1`, for which the inhibition was -12%.

Take `COC(=O)c1cnn(-c2nc(OC)cc(OC)n2)c1C`: the inhibition is -11.5%. In the case of `COc1cc(C(=O)ON=C2C3CC4CC(C3)CC2C4)cc(OC)c1OC`, the inhibition was determined as 46.9%. As to `COc1ccc(-c2nc(CSCC(=O)N3CCN(C(=O)c4ccco4)CC3)c(C)o2)cc1OC`, the inhibition is -16.5%. As to `CCOC(=O)C1(CCOc2ccccc2)CCN(C(=O)CCSC)CC1`, the inhibition came to 10.9%. For the compound `O=C(CCN1C(=O)/C(=C\c2ccccc2Cl)SC1=S)N1CCN(c2ccccc2)CC1`, the inhibition came to 73.2%. Next, `COc1cccc(/C=C2/SC(=S)N(CCC(=O)N3CCOCC3)C2=O)c1`: 46.5%. `COc1cccc(/C=C2\SC(=S)N(CCCC(=O)N3CCCCC3)C2=O)c1`: the inhibition was 79%. As to `CN1CCN(C(=O)CCN2C(=O)/C(=C/c3ccccc3Cl)SC2=S)CC1`, the inhibition worked out at 18.9%. Take `O=C(c1ccco1)N1CCN(C(=O)c2ccc(COc3ccc(Cl)cc3Cl)o2)CC1`: the inhibition came to 11.7%.

Regarding `CS(=O)(=O)c1ccc2nc(NC(=O)CN3C(=O)C4CC=CCC4C3=O)sc2c1` (stereo unspecified), the inhibition was -9.69%. For the compound `COC(=O)c1ccc(N2NC(=O)/C(=C/c3cc(OC)c(OC)c(OC)c3)C2=O)cc1`, the inhibition was 13.4%. On to `C=CCn1c(O)c(N=NC(=O)c2ccc3c(c2)OCO3)c2ccccc21`, for which the inhibition worked out at 11.7%. As for `Cc1cc(C)n2nc(CNS(=O)(=O)c3ccc(CC(C)C)cc3)nc2n1`, the inhibition amounted to 7.85%. As to `O=C(NC1CC1)C1CC(=O)N(C2CCCCC2)C1` (stereo unspecified), the inhibition was -5.51%. Regarding `CC(NC(=O)CSc1nnc(-c2cc3cc(Cl)ccc3o2)n1C)c1ccccc1` (stereo unspecified), the inhibition is 16.7%.

On to `CNC(C)C#Cc1ccc2c(=O)c3c(OC)cccc3oc2c1` (stereo unspecified), for which the inhibition came to 42.6%. Regarding `CNC(C)C#Cc1ccc2oc3cccc(OC)c3c(=O)c2c1` (stereo unspecified), the inhibition stood at 57.7%. As to `CCOc1ccc(S(=O)(=O)N2CCC(C(=O)N3CCCCCC3)CC2)cc1C`, the inhibition is 21.6%. As to `O=[N+]([O-])c1ccc(N2CCCCC2)cc1SCCO`, the inhibition was 7.65%. In the case of `CC(=O)Nc1ccc(NC(=O)c2ccc(CN3CCc4ccccc4C3)cc2)cc1`, the inhibition was 28.5%. Next, `CC(C)NC(=O)c1ccc(CN2CCc3ccccc3C2)cc1`: -40%. As to `CCOC(=O)C1=C(C)Nc2sc(C(=O)c3ccc(OC)cc3)c(N)c2C1c1ccc(C(=O)OC)cc1` (stereo unspecified), the inhibition was 26.4%. `CCCCCC(=O)NC(=S)Nc1cccc(-c2nc3ncccc3o2)c1`: the inhibition is -12.6%. For the compound `COC(=O)c1ccc(C)c(NC(=O)CSc2nc3[nH]c(=O)cc(O)c3s2)c1`, the inhibition was determined as 11.9%. `Nc1ccc(C(=O)OCC(=O)N2CCc3ccccc3C2)cc1[N+](=O)[O-]`: the inhibition turned out to be 39%.

In the case of `COc1cccc(C(=O)OCC(=O)N2CCc3ccccc3C2)c1`, the inhibition was 43.9%.

For `COc1cccc(-c2nc(-c3ccccc3)c(-c3ccccc3)[nH]2)c1OCC(=O)O`, the inhibition was 4.59%. On to `O=[N+]([O-])c1cc(C(F)(F)F)ccc1NC1CCN(Cc2ccccc2)CC1`, for which the inhibition came to 52.5%. Next, `FC(F)Sc1ccc(-n2c(-c3ccc(Cl)cc3)c[n+]3c2CCC3)cc1`: -0.67%; `CCOc1ccc(C(=O)NCc2ccncc2)cc1OCC`: -10.7%. With `NS(=O)(=O)c1ccc(OC(=O)CNC(=O)OCc2ccccc2)cc1`, the inhibition was 6.9%.

For the compound `Cc1ccc(S(=O)(=O)N2CCN(C(=O)c3c(-c4ccccc4)noc3C)CC2)cc1C`, the inhibition came to 8.79%. In the case of `O=C(O)COc1ccc(Br)cc1CP(=O)(c1ccccc1)c1ccccc1`, the inhibition is -5.1%. Take `CCOC(=O)c1c(C)nn(-c2ncccc2NC(=O)NC(C)C)c1C`: the inhibition is -15.3%. For the compound `c1ccc(-c2cn(-c3ccccc3)c3[n+]2CCCS3)cc1`, the inhibition is -2.11%. `Cc1ccc(-c2cn(-c3ccccc3)c3[n+]2CCCS3)cc1`: the inhibition is 9.74% and -19.1%. As for `CCn1cc(C(=O)NC(=S)Nc2ccccc2[N+](=O)[O-])cn1`, the inhibition is 26.2%. For the compound `COCCNC(=O)C(c1ccc(O)cc1)N(Cc1cccs1)C(=O)CCC(=O)Nc1ccccn1` (stereo unspecified), the inhibition was 7.81%. On to `CCn1c(SCc2ccc([N+](=O)[O-])cc2)nnc1C(C)NC(=O)c1ccccc1Br` (stereo unspecified), for which the inhibition is -7.9%. Regarding `COc1ccc(CNC(=O)c2cc3c(C)nc4ccccc4c3o2)c(OC)c1`, the inhibition is 31.7%.

With `O=C(OCC1CC(c2ccccc2)=NO1)c1ccc(Cl)cc1` (stereo unspecified), the inhibition amounted to 25.9%. The figure for `COC(=O)C1CC(c2ccc(Cl)cc2)=NO1` (stereo unspecified) is 10.9%; for `CC(NS(=O)(=O)c1ccc2c(c1)oc(=O)n2C)c1ccccc1` (stereo unspecified) it is -7.19%; for `CC1Oc2ccccc2N(CC(=O)NC2CCCCC2)C1=O` (stereo unspecified) it is -12.6%. As to `COc1ccc(S(=O)(=O)N=Nc2c(O)[nH]c3ccccc23)cc1`, the inhibition came out at 2.14%. For the compound `O=C(Nc1cccc(Br)c1)c1ccc(OC2CSC2)cc1`, the inhibition turned out to be 79.7%. Regarding `O=C(NCCNC(=O)c1cccc(O)c1)c1cccc(O)c1`, the inhibition was -13.5%. Turning to `CCOC(=O)c1cc2c(C)[nH]c(C)c2cc(C(=O)OCC)c1=O`, the inhibition was -5.61%. Next, `CC(=O)Nc1ccc(NC(=O)C(C)Oc2ccc(Cl)cc2Cl)cc1` (stereo unspecified): 4.67%; `CC(Oc1ccc(Cl)cc1Cl)C(=O)Nc1ccc(O)cc1` (stereo unspecified): -1.96%; `CC(=O)c1cnc(Nc2nc(C)c3cc(C)c(C)cc3n2)nc1C`: 16.2%. In the case of `COc1ccc(-c2cc3ccccc3oc2=O)cc1`, the inhibition was 24.3%.

As for `O=c1oc2ccccc2cc1-c1nc(-c2ccccc2)no1`, the inhibition is -0.8%. On to `COc1ccc(-c2nc3c(c(SCC(=O)N4CCOCC4)n2)COC(C)(C)C3)cc1`, for which the inhibition is -3.27%. On to `CC1CCCCC1NC(=O)CN1C(=O)NC(C)(c2ccc(OC(F)F)cc2)C1=O` (stereo unspecified), for which the inhibition is -1.28%.

As to `CCCn1nnc(NC(=O)c2ccc3ccccc3c2)n1`, the inhibition was -1.15%.

For `CCCCC(=O)Nc1nnnn1CCC`, the inhibition turned out to be 12.9%. As for `Cc1ccccc1NC(=O)c1ccc2ccccc2c1`, the inhibition stood at 40.9%. In the case of `CCCn1nnnc1NC(=O)COc1ccc(Cl)c(C)c1`, the inhibition turned out to be 74.2%.

On to `CCCn1nnnc1NC(=O)c1cc(Br)ccc1OC`, for which the inhibition came to 66.1%. As to `Cc1nnc(NC(=O)c2ccc3ccccc3c2)s1`, the inhibition was 9.74%. With `CCCn1nnnc1NCc1ccc(Cl)cc1Cl`, the inhibition came to 1.4%. With `CCn1nnnc1NC(=O)c1ccc2ccccc2c1`, the inhibition was -1.96%.
